From the supplement of paper PMC6555819 come the findings set out here.

This experiment concerns VDR:RXRa (NR concentration 270 nM, RXRa partner concentration 90 nM). The experiment can be described thus: PBM binding z-score (relative to random genomic background probes); higher = stronger binding; sequences stand for … in GC…GCGATTGACAGCGTAGAATGAAGG
As for the experimental part: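 Protein-binding microarray (Agilent 4x180K custom design, double-stranded 60-nt probes: 5' GC cap, 34-nt variable region, 24-nt constant primer region; full probe sequence given). Purified or IVT nuclear receptor:RXRα heterodimers (3:1 NR:RXRα, mostly 270:90 nM) or homodimers were incubated for 1 h in PBS with 2% milk and no ligand, then detected with Alexa488 antibodies. Fluorescence from o1-orientation probes (~5 replicates averaged) was converted to z-scores against 500 random hg19 background probes. Variable regions are seed direct-repeat (DR0–DR5) sites, all their single-nucleotide variants and half-site ablations.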
The sequence CCTACTGGGCCAAGGTCACTGATCAGTCAAAGCA returned a PBM binding z-score of 2.92.

In turn, TCGAGTAGGTTAGTCGGGGCATTCTGCCAACATA registered a PBM binding z-score of 2.15. Regarding CTACCAAGGTGAACAAGGTCGGTGATTACTATTC, the PBM binding z-score is 4.17.

Sequence CTCGAGAGGTCGGTTGAGGTGAGTATACGGATAA had a PBM binding z-score of 2.59. Next, CGTGCAAGGTCAAGGTCAGTGAAAGAGACTCGAA: 4.83. The value for TCTTGTAGATCAAGAGGAGGTTAAGAAAGATCGA was 0.632; that for CGAACTAGGTCAAGCACAGTGAATCTCCGCACGC was 1.43; that for CCTTACGGGTCACACCAGGTTATAGCATCGGAGT was 4.89. The value for CGTCCAAGGTCAAGGTCTGTGAAAGAGACTCGAA was 3.73; that for ATCGAAAAGTCGTGAGGTGAGTATACAGAAAGGC was -0.173; that for TCATATAGGTAAAAGGCGAAAGTCGGTGTGGTAA was 0.679.

As to ACTAGCAGTCCAAGTTTGGGTCACTCAAACAAAG, the PBM binding z-score turned out to be 0.754. Next, ATTTCTAGGTAAAGATAGTTCAGTGAATGCAAAT: 1.18; ATCTCTAGGTAAAGATAGTTTAGTGAATGCAAAT: 0.322. The value for ATCTCTTGGTAAGACTCAGTTCAGTGAAGAACGC was 0.946; that for TTGAGTAGGTTACCAATGGGGCATTCAGCTTTCT was 0.365. Next, TTACCAAGGTGACAGGTCGTTGATGCACGCCTTG: 0.821; CAAACTAGGTCACCGGACGGTCAAAGTCCGCATG: 3.59; ATATGTAGGTTATCGGGTCAGTCAGTTTGCGCAT: 4.27.

As to CCTACTGGGCCATTCACAGGTCATTGATCATATG, the PBM binding z-score is 1.72.

For the sequence ATCTCTAGGTAACCAAGTTCGGTGAATGCCGAAC, the PBM binding z-score turned out to be 1.83. As to TCATATAGGTAATACAGTTGAAAGTCGGCATCTA, the PBM binding z-score amounted to 1.63. CCGACTGGGGCAAAGATTACCATACTCAGTACGA yielded a PBM binding z-score of -0.618. The value for TAGCCTAGGTCATTGGGACAGTATAGTACGCATC was 2.35; that for AGAATAAGGTTAAGATCAGGGAAACAGAATACAT was 1.14. In turn, ACAGACAGGTGATGAGGGTAACTCAGGCTATCAT displayed a PBM binding z-score of 0.16. Next, GCTTGTAGACCAAGGTTAAGAAAGACTAAGCTAA: 0.0143; GCTAGTTGGTCAGTAAAAGGCCACACACCGGTCG: -0.219. The value for CAAACTAGGTCACCGGTAGGTCAAAGTCCGCATG was 4.75; that for CGTCCAAGGACAAGGTCAGTGAAAGAGACTCGAA was 1.54; that for TCTATTAGTTGATTAGGGAAACCGAAACAGCGGA was 0.846.

The sequence TATACACGGTCAAAGGCCAGAGTACGAATGTCGA yielded a PBM binding z-score of 0.598.

Sequence ATATGAAGGTTAAGGGTCATTCAGGTTGGTTCGC returned a PBM binding z-score of 6.02.

Sequence GCTTACGGGCCAAAGGTTATAGCATGAATAGAAT gave a PBM binding z-score of 0.816. The value for AATACAGGGTCATCGTAGGCCTGAGTACGCACAG was 4.97; that for TCTTGTAGATCCAAGGTTAAGAAAGCCGAAGCCT was 0.448.

As for TCTTGTAGATCAACAGGAGGTTAAGATAGATCGA, the PBM binding z-score amounted to 0.488. The sequence ATCTCGAGGTAACCAAGTTCAGTGAATGCCGAAC had a PBM binding z-score of 5.47. The value for TCATCTAGGTAAATGCTAGGTGAAAGTCCGATCT was 0.555. Next, ATATGTAGGTTAGCTGGGGGCATTCAGACTAGGC: 4.08.
